Source: PubChem BioAssay (Broad Institute)
Rows were chosen to be rich in hits. Some 1.4% of all compounds tested hit in one or more screens of this group.
INS-1E GSIS act = primary screen for activators of insulin secretion dependent on glucose, INS-1E cells, GLuc reporter luminescence; INS-1E GLuc reporter insulin secretion, 2-3 h; activation, % at 16.6 µM; 370,000 tested, 0.61% active; AID 743287;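 active = lowest replicate activation of at least 40%, so every replicate reaches that level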;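 note: 0% = median of neutral control wells and 100% = median of IBMX positive control wells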
PGC1a acetyl inh = PGC1a acetylation modulation, inhibitor mode. U2OS PGC1a acetylation, AlphaScreen anti-acetyl-lysine; with virally co-expressed GCN5 acetyltransferase. inhibition, % at 15.6 µM. 350,000 tested, 0.17% active;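 active = every replicate shows inhibition of at least 40%; inconclusive = mean inhibition at least 40% but some replicate below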;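 note: 0% = neutral control wells and 100% = positive control wells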
RAD52 anneal inh = RAD52 (human) annealing inhibition | P43351 | 360,000 tested, 0.46% active | recombinant RAD52 DNA annealing, FRET fluorescence | inhibition, % at 18.7 µM;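 active = every replicate showing at least 50% inhibition; inconclusive = mean inhibition at least 50% but not in every replicate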
AF4-AF9 inh = MLL-AF4/AF9 protein interaction inhibition | P42568 | AlphaScreen, biotin-AF4 peptide binding to FLAG-AF9 | inhibition, % at 10 µM | 350,000 tested, 0.47% active | AID 651704;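 active = every replicate reaching a set inhibition limit, whatever the replicate mean, cut at about 25% in these data; inconclusive = mean inhibition reaches that limit but some replicates miss it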;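 note: 0% = plate neutral control median and 100% = total signal loss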
RAD54 inh = blocks human RAD54 Holliday junction branch migration; Q92698; FAM/BHQ fluorescence; inhibition, % at 10.4 µM; 360,000 tested, 0.14% active; AID 602329;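 active = mean normalized replicate activity at least 40 and at least half of replicates scoring 40 or more; inconclusive = only one of the two criteria met; inactive = mean below 40 and under half of replicates reaching 40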;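 note: 0% = median of neutral control wells and 100% = median of positive control wells; inhibitors cause a drop in the FAM fluorescence signal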
ERAP1 HTS inh = blocks human ERAP1 aminopeptidase activity. 340,000 tested, 0.15% active. Q9NZ08. inhibition, % at 10.7 µM. recombinant ERAP1, Leu-AMC fluorescence, 60 min;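 active = mean replicate inhibition of at least 30%, or all replicates individually reaching that 30% level; inactive = mean below 30% and not every replicate reaching it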;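 note: 0% = neutral control wells and 100% = L-leucinethiol positive control wells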
DNA binding = counter-screen for Rad54 inhibitors: DNA binding compounds | shares compounds with RAD54 inh | Acridine orange-DNA displacement, fluorescence polarization, 20 min | AC50, µM (series often up to 35 µM), inactives show at the highest dose activity change, negative = DNA binding | 460 tested, 8% active;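 active = signal drop giving an AC50 within twice the top valid tested concentration of each sample, actives reach about 35 µM in these data; inactive = activity opposite to expected, plus the rest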;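 note: polarization loss reports compound binding to salmon sperm DNA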
COX5a expr inh = C2C12 myotube COX5a expression inhibition | C2C12 myotubes PGC-1a adenovirus, COX5a qPCR | shares compounds with PGC1a acetyl inh | 45 tested, under 10 active | maximal activity, % | AID 743461;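 active = fitted dose curve reaching 40% activity at or below the highest valid dose tested; inconclusive = flat fit between 30% and 70%, or an unusable fit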
AID743468 = change in PGC-1a target gene PDK4 expression, dose response, C2C12 myotubes, RT-qPCR, cherry-pick. shares compounds with PGC1a acetyl inh. PDK4 expression increase, % at 19.5 µM. AID 743468. PGC-1a adenovirus, PDK4 mRNA qPCR. 45 tested, under 10 active;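 active = fitted curve reaching a 40% PDK4 expression rise at or below the top valid tested dose; inconclusive = no clear call, values can overlap the other calls; inactive = the rest, including shifts the wrong way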
Alpha interfer = interferes with the AlphaScreen assay signal | AC50, µM (top dose mostly 12 µM), without a hit: at the top dose activity change, negative = inhibition | AlphaScreen interference counter-screen, signal luminescence | AID 720494 | shares compounds with AF4-AF9 inh | 530 tested, 45% active; cut-off not given, nearly all actives have AC50 up to about 14 µM
DNA binder FP = DNA binding artifact in RAD52 counter-screen | shares compounds with RAD52 anneal inh | Salmon sperm DNA/acridine orange FP displacement | AC50, µM | 1,000 tested, 8% active | AID 652128;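 active = fitted half-maximal concentration for signal loss at or below twice the highest dose tested, in every separate run, actives reach about 64 µM in these data; inconclusive = runs disagree, or flat partial signal loss, or poor fit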
* = called active by the depositor; ! = repeats disagree.

Results for CN(C)CC(=O)N[C@H]1C=C[C@@H](CC(=O)O)O[C@@H]1CO ?
INS-1E GSIS act: -2; PGC1a acetyl inh: -1; RAD52 anneal inh: -8; AF4-AF9 inh: -3; ERAP1 HTS inh: 0

How did Cc1ccc(-c2ccc(C3[C@@H]4CN(C(=O)Nc5ccc(C(F)(F)F)cc5)C[C@H]3N4)cc2)cc1 (stereo partly drawn) do in these assays?
INS-1E GSIS act: active; PGC1a acetyl inh: 70*!; RAD52 anneal inh: 0; AF4-AF9 inh: 1; ERAP1 HTS inh: -6; COX5a expr inh: -32; AID743468: -15

What do the screens show for `CC1CCc2nc(N)c(C#N)c(-c3cccnc3)c2C1` (stereo not drawn)?
INS-1E GSIS act: 16; PGC1a acetyl inh: 37; RAD52 anneal inh: -84; AF4-AF9 inh: -4; RAD54 inh: -4

How did O=C(C[C@H]1CC[C@@H]2[C@H](COC[C@@H](O)CN2C(=O)Nc2ccc(Cl)c(Cl)c2)O1)NCc1ccncc1 do in these assays?
INS-1E GSIS act: -21; PGC1a acetyl inh: -6; RAD52 anneal inh: -1; AF4-AF9 inh: 3; RAD54 inh: -6; ERAP1 HTS inh: 0

How did CN(C)C(=O)c1cccc(-c2cnc3c(NC=O)cc(-c4cc(F)c(F)c(F)c4)cn23)c1 do in these assays?
INS-1E GSIS act: -14; RAD52 anneal inh: -31; AF4-AF9 inh: -2; RAD54 inh: 6; ERAP1 HTS inh: 4

How did COc1ccc(-c2cc(NC=O)c3ncc(-c4cccc(C(=O)NCCN(C)C)c4)n3c2)cc1 do in these assays?
INS-1E GSIS act: 29; PGC1a acetyl inh: 9; RAD52 anneal inh: 90*; AF4-AF9 inh: 26*; RAD54 inh: 69*; ERAP1 HTS inh: 4; DNA binding: 17%; Alpha interfer: -25%; DNA binder FP: inactive

How did CCC(=O)Nc1ccc(F)c(Cl)c1 do in these assays?
PGC1a acetyl inh: -4; RAD54 inh: 4

Results for COc1ccc(NC(=O)c2ccc(-c3ccc(-c4noc(C)n4)cc3C)cc2)cc1N1CCN(C)CC1 ?
PGC1a acetyl inh: -40; RAD52 anneal inh: 101*; AF4-AF9 inh: 38*; RAD54 inh: 54*; ERAP1 HTS inh: -6; DNA binding: 3%; Alpha interfer: 12µM*; DNA binder FP: inactive

How did Cc1c(OCC(=O)NC2CC(C)(C)NC(C)(C)C2)ccc2c1oc(=O)c1ccccc12 do in these assays?
INS-1E GSIS act: 54; PGC1a acetyl inh: 3; RAD52 anneal inh: 72*; AF4-AF9 inh: 2; RAD54 inh: 67*; ERAP1 HTS inh: 1; DNA binding: inactive; DNA binder FP: inactive

What do the screens show for `CCOC(=O)c1cnc2ccc(OC)cc2c1Nc1ccc(N2CCN(C)CC2)cc1`?
INS-1E GSIS act: -7; RAD52 anneal inh: 88*; AF4-AF9 inh: 41*; RAD54 inh: 72*; ERAP1 HTS inh: -1; DNA binding: 4%; DNA binder FP: inactive

How did CCCc1cn([C@@H]2C[C@@H]3O[C@H](CO)CC[C@@H]3O[C@@H]2CCc2ccc(-c3cccc(OC)c3)cc2)nn1 do in these assays?
PGC1a acetyl inh: -17; RAD52 anneal inh: 9; AF4-AF9 inh: -2; ERAP1 HTS inh: 0
